Assay [1] can be described thus: BSK_CASM3C_SRB: Viability Assessment in the BioMAP Diversity Plus: CASM3C Assay (AID 2283050).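 Further: total protein by SRB staining as cytotoxicity measure in parallel cultures; cells exposed to compound for 24 h.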 The following applies: primary human coronary artery smooth muscle cells.
Read-out in assay [2]: Thrombomodulin, THBD (gene 7056)
Briefly: BSK_CASM3C_Thrombomodulin: BioMAP Diversity Plus: CASM3C Assay for Thrombomodulin Biomarker Activity (AID 2283051).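 Further: thrombomodulin protein level measured by ELISA 24 h after dosing.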 The following applies: primary human coronary artery smooth muscle cells; actives raise or lower the signal.

Read-out in assay [3]: Tissue Factor, F3 (gene 2152)
In words: BSK_CASM3C_TissueFactor: BioMAP Diversity Plus: CASM3C Assay for Tissue Factor Biomarker Activity (AID 2283052).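 Further: cell surface tissue factor protein level read by ELISA.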 Particulars: primary human coronary artery smooth muscle cells; actives raise or lower the signal.

Read-out in assay [4]: Interferon-gamma inducible Protein 10 (IP10), CXCL10 (gene 3627)
In words: BSK_hDFCGF_IP10: BioMAP Diversity Plus: hDFCGF Assay for Interferon-gamma inducible Protein 10 (IP10) Biomarker Activity (AID 2283053). The following applies: primary human foreskin fibroblasts; actives raise or lower the signal. In outline: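 Chemical-treated human skin fibroblasts (primary) were sampled at 24 h for IP-10 by ELISA. Both increases and decreases relative to DMSO were scored.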

Read-out in assay [5]: Vascular cell adhesion molecule 1 (VCAM1), VCAM1 (gene 7412)
Briefly: BSK_CASM3C_VCAM1: BioMAP Diversity Plus: CASM3C Assay for Vascular cell adhesion molecule 1 (VCAM1) Biomarker Activity (AID 2283055).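 Further: VCAM-1 protein level quantified by ELISA on the cells.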 Particulars: primary human coronary artery smooth muscle cells; actives raise or lower the signal.

Read-out in assay [6]: Collagen III, COL3A1 (gene 1281)
Briefly: BSK_hDFCGF_CollagenIII: BioMAP Diversity Plus: hDFCGF Assay for Collagen III Biomarker Activity (AID 2283056). The following applies: primary human foreskin fibroblasts; actives raise or lower the signal. In outline:
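ELISA read-out of collagen III from human skin fibroblast cultures sampled 24 h post-dosing. Values were derived by bidirectional fitting relative to the DMSO vehicle control.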

Read-out in assay [7]: Epidermal growth factor receptor (EGFR), EGFR (gene 1956)
In words: BSK_hDFCGF_EGFR: BioMAP Diversity Plus: hDFCGF Assay for Epidermal growth factor receptor (EGFR) Biomarker Activity (AID 2283057). Particulars: primary human foreskin fibroblasts; actives raise or lower the signal. Put shortly: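 Cell-based multiplexed assay in primary human foreskin fibroblasts. EGFR is read by ELISA 24 h after treatment and compared with DMSO controls.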

Read-out in assay [8]: Interleukin-8 (IL8), CXCL8 (gene 3576)
In words: BSK_hDFCGF_IL8: BioMAP Diversity Plus: hDFCGF Assay for Interleukin-8 (IL8) Biomarker Activity (AID 2283058). Particulars: primary human foreskin fibroblasts; actives raise or lower the signal. Put shortly: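 Cells used are human skin primary fibroblasts. Chemical is added, cultures run 24 h, then IL-8 is quantified by ELISA, and gain or loss versus DMSO control is fitted in both directions.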

Assay [9] can be described thus: BSK_hDFCGF_Proliferation: Cell Proliferation Assessment in the BioMAP Diversity Plus: hDFCGF Assay (AID 2283059).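 Further: curves fitted for both rise and fall of signal versus DMSO baseline.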 Particulars: primary human foreskin fibroblasts. In outline: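 This proliferation readout used SRB total-protein staining of human foreskin fibroblasts […], normalized to DMSO with bidirectional curve fitting.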
Read-out in assay [10]: Macrophage colony-stimulating factor (MCSF), CSF1 (gene 1435)
In words: BSK_hDFCGF_MCSF: BioMAP Diversity Plus: hDFCGF Assay for Macrophage colony-stimulating factor (MCSF) Biomarker Activity (AID 2283060). The following applies: primary human foreskin fibroblasts; actives raise or lower the signal. Put shortly:
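Primary human foreskin fibroblasts dosed with chemical; 24 h later, M-CSF quantified by ELISA; curves fitted in both directions vs DMSO negative control.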

A short description of assay [11]: BSK_hDFCGF_SRB: Viability Assessment in the BioMAP Diversity Plus: hDFCGF Assay (AID 2283061).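 Further: cells exposed to compound for 24 h before the read.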 The following applies: primary human foreskin fibroblasts. Put shortly: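 Readout is SRB absorbance at 560 nm, reflecting total protein in parallel cultures of human foreskin fibroblasts harvested 24 h after chemical dosing. Activity was fitted bidirectionally relative to DMSO.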

Read-out in assay [12]: TIMP metallopeptidase inhibitor 1 (TIMP1), TIMP1 (gene 7076)
Briefly: BSK_hDFCGF_TIMP1: BioMAP Diversity Plus: hDFCGF Assay for TIMP metallopeptidase inhibitor 1 (TIMP1) Biomarker Activity (AID 2283062). Particulars: primary human foreskin fibroblasts; actives raise or lower the signal. Put shortly:
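Human skin fibroblasts (primary), hDFCGF system; compound exposure 24 h; TIMP-1 by ELISA; bidirectional fit vs DMSO negative control; overt cytotoxicity by SRB in parallel wells.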

Read-out in assay [13]: Monokine induced gamma interferon (MIG), CXCL9 (gene 4283)
Briefly: BSK_hDFCGF_MIG: BioMAP Diversity Plus: hDFCGF Assay for Monokine induced gamma interferon (MIG) Biomarker Activity (AID 2283063). Particulars: primary human foreskin fibroblasts; actives raise or lower the signal. Put shortly:
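Chemicals were added to primary human foreskin fibroblast cultures, which were sampled 24 h later. MIG levels were then quantified by ELISA and responses fitted in both directions relative to DMSO.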

Read-out in assay [14]: Matrix Metallopeptidase 1 (MMP1), MMP1 (gene 4312)
In words: BSK_hDFCGF_MMP1: BioMAP Diversity Plus: hDFCGF Assay for Matrix Metallopeptidase 1 (MMP1) Biomarker Activity (AID 2283064). The following applies: primary human foreskin fibroblasts; actives raise or lower the signal. Put shortly: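 ELISA read-out of MMP1 from human foreskin fibroblasts (primary skin cells), 24 h post-dose. Gain or loss of signal was fitted bidirectionally versus DMSO negative control; cytotoxicity was checked by SRB in parallel cultures.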

Read-out in assay [15]: Vascular cell adhesion molecule 1 (VCAM1), VCAM1 (gene 7412)
In words: BSK_hDFCGF_VCAM1: BioMAP Diversity Plus: hDFCGF Assay for Vascular cell adhesion molecule 1 (VCAM1) Biomarker Activity (AID 2283065). Particulars: primary human foreskin fibroblasts; actives raise or lower the signal. In outline:
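Human foreskin fibroblast primary cells, chemical exposure 24 h; VCAM-1 by ELISA; bidirectional fit, DMSO = negative control/baseline.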

Read-out in assay [16]: Plasminogen activator inhibitor-1 (PAI1), SERPINE1 (gene 5054)
In words: BSK_hDFCGF_PAI1: BioMAP Diversity Plus: hDFCGF Assay for Plasminogen activator inhibitor-1 (PAI1) Biomarker Activity (AID 2283066). The following applies: primary human foreskin fibroblasts; actives raise or lower the signal. In outline: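 Human skin fibroblast cultures receive chemical for 24 h before PAI-1 is measured by ELISA; signal changes are fitted bidirectionally against DMSO-treated wells.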

Read-out in assay [17]: Intercellular Adhesion Molecule 1 (ICAM1), ICAM1 (gene 3383)
Briefly: BSK_KF3CT_ICAM1: BioMAP Diversity Plus: KF3CT Assay for Intercellular Adhesion Molecule 1 (ICAM1) Biomarker Activity (AID 2283067). The following applies: primary human keratinocytes with fibroblasts; actives raise or lower the signal. Put shortly:
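ICAM-1 levels are measured by ELISA 24 h after dosing a primary human co-culture of keratinocytes and foreskin fibroblasts. Activity in either direction is fitted relative to DMSO vehicle.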

Read-out in assay [18]: Interferon-gamma inducible Protein 10 (IP10), CXCL10 (gene 3627)
In words: BSK_KF3CT_IP10: BioMAP Diversity Plus: KF3CT Assay for Interferon-gamma inducible Protein 10 (IP10) Biomarker Activity (AID 2283068). The following applies: primary human keratinocytes with fibroblasts; actives raise or lower the signal. In outline: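 Signal is secreted/surface IP-10 by ELISA in a human primary skin co-culture of keratinocytes and foreskin fibroblasts, taken 24 h post-dosing; DMSO served as negative control.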

The nature of assay [19]: BSK_KF3CT_SRB: Viability Assessment in the BioMAP Diversity Plus: KF3CT Assay (AID 2283069).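 Further: total protein by sulforhodamine B staining as a cytotoxicity measure; read 24 h after compound addition; fitted for both signal gain and loss against DMSO baseline.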 The following applies: primary human keratinocytes with fibroblasts. Put shortly:
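SRB read-out at 560 nm (0.1% stain, TCA-fixed cells) gauges overt cytotoxicity in a human skin keratinocyte–fibroblast co-culture 24 h post-dosing. Signal change was fitted bidirectionally relative to DMSO control.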

Read-out in assay [20]: Urokinase-type plasminogen activator receptor (uPAR), PLAUR (gene 5329)
Briefly: BSK_CASM3C_uPAR: BioMAP Diversity Plus: CASM3C Assay for Urokinase-type plasminogen activator receptor (uPAR) Biomarker Activity (AID 2283054).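 Further: cell-surface uPAR protein level quantified by ELISA.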 The following applies: primary human coronary artery smooth muscle cells; actives raise or lower the signal.

Structures are written as SMILES. Activity calls are given as the source filed them. How the source made its calls: active means hit-call score of the fitted dose curve at least 0.9, where 1 is the maximum; inactive means score below 0.9.

In the case of `CC1(C(=O)Nc2ccc(O)c(Cl)c2Cl)CCCCC1`, the outcome in assay [1], in assay [2], in assay [3], in [4], in assay [5] and in [6] was inactive. Besides, the outcome in [7], in assay [8], in assay [9], in assay [10], in [11] and in [12] was inactive. Further, the result in assay [13], in [14], in assay [15], in assay [16], in assay [17] and in assay [18] was inactive. The result in assay [19] was inactive.
Turning to `CCCCN(CC)c1c([N+](=O)[O-])cc(C(F)(F)F)cc1[N+](=O)[O-]`, the outcome in [1], in assay [2], in assay [3], in assay [20], in assay [5] and in [7] was inactive. Besides, the outcome in assay [8], in assay [12], in assay [13], in [15], in assay [17] and in assay [19] was inactive. Also, the AC50 (as a rule, the midpoint of the concentration-response curve, whichever way the signal moves) in [4] is 25.5 µM (active); in assay [9], 27.9 µM (active); in assay [10], 29.8 µM (active); in [11], 30.1 µM (active); in [14], 4.66 µM (active); in assay [16], 31.1 µM (active). Moreover, in [18], the AC50 is 27.9 µM (active).
Regarding `C[N+]1(C)CCCCC1`, the result in assay [1], in [2], in assay [3], in assay [4], in assay [20] and in assay [5] was inactive. Besides, the result in [7], in [9], in [10], in assay [11], in assay [12] and in assay [13] was inactive. Besides, the outcome in assay [14], in assay [15], in assay [16], in assay [17], in assay [18] and in assay [19] was inactive.
Turning to `CN(C)NC(=O)CCC(=O)O`, the result in assay [1], in assay [2], in [3], in assay [4], in [20] and in assay [5] was inactive. For the same compound, the result in [7], in assay [9], in assay [10], in [11], in [12] and in assay [13] was inactive. Besides, the outcome in assay [14], in [15], in assay [16], in [17], in assay [18] and in [19] was inactive.
As to `COc1ccc(C(=CC(=O)N2CCOCC2)c2ccc(Cl)cc2)cc1OC`, the outcome in assay [1], in [2], in assay [3], in assay [4], in assay [20] and in assay [7] was inactive. The outcome in assay [9], in [10], in assay [11], in assay [12], in assay [13] and in assay [14] was inactive. For the same compound, the outcome in assay [15], in assay [17], in [18] and in [19] was inactive. Further, the results for the AC50 in assay [5] and in [16] were 7.56 µM (active) and 7.96 µM (active), respectively.

(Values after PubChem BioAssay (EPA / NIEHS).)
